# Source: PubChem BioAssay AID602438 (Sanford-Burnham Center for Chemical Genomics, 2012)
# Several values for one entry are separate records, joined by “and”; a condition that tells them apart may be missing. Equal values may be shown once. Among all 360,000 compounds or so, about 3,100 (0.86%) were called active.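 Rule for the calls: active = inhibition or corrected inhibition above about 18%, plus a signal ratio from 0.5 to 1.5 (limit read from the data, passing the limit was not always enough); inactive = the rest.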 The entries come from a sample that favours actives as a whole.
# Target: Neuropilin-1 (Homo sapiens) (UniProt O14786)
# Assay: NRP-1/CendR peptide interaction modulators – biochemical, fluorescence polarization, uHTS, primary screen (AID 602438)
# Details: FAM-RPARPAR peptide binding to NRP-1, fluorescence polarization; at 25 µM; stronger effect = higher value
# Neuropilin-1 (Homo sapiens), sequence (O14786 whole entry, looked up): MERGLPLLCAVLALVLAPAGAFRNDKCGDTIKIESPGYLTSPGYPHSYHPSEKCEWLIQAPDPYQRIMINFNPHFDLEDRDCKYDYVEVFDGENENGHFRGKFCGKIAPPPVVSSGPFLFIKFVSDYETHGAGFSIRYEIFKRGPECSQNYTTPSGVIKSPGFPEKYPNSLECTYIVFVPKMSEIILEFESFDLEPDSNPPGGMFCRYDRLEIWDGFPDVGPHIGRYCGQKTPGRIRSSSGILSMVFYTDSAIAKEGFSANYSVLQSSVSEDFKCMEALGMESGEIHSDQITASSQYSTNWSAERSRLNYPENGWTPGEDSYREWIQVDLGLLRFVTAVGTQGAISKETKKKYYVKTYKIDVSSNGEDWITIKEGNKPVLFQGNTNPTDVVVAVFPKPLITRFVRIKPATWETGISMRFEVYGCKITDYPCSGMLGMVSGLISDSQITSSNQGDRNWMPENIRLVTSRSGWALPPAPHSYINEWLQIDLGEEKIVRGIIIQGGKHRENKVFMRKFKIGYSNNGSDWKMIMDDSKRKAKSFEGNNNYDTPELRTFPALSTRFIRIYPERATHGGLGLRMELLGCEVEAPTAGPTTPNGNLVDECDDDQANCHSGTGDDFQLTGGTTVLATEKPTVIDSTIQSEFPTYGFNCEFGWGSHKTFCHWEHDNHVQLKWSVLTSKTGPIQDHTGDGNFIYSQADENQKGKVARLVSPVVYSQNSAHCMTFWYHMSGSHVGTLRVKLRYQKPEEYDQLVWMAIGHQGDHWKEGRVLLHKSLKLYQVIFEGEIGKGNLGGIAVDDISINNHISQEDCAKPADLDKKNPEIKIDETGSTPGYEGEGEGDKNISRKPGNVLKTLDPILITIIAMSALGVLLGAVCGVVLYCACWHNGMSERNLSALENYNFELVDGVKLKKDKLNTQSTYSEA
row,SMILES,inhibition
1,O=C(c1ccccc1)c1cccn1CC(=O)N1CCN(c2ccc(F)cc2)CC1,-4.3% (inactive)
2,COc1ccc(Cl)cc1NC(=O)NCC1CCN(Cc2ccccc2F)CC1,-1% (inactive)
3,COc1ccc(Cl)cc1NC(=O)C(C)N1CCc2ccccc21 (stereo not drawn),23.1% (active)
4,Cc1ccc2c(c1)C1CN(C)CCC1N2C(=O)c1ccccc1NS(=O)(=O)c1ccc(F)cc1C (stereo not drawn),37.9% (active)
5,COC(CNC(=O)c1ccc2c(c1)ncn2-c1cc(C)cc(C)c1)OC,-2.4% (inactive)
6,O=C(NCc1ccccc1Cl)C1CCN(c2ncnc3c2nc2n3CCCCC2)CC1,13.7% (inactive)
7,CCN(CC)C(=O)N1CCN(C(=O)c2ccc(C)cn2)CC1,0.3% (inactive)
8,CN(Cc1ccccc1)C(=O)C1CCCN(c2ncnc3c2nc2n3CCCCC2)C1 (stereo not drawn),10% (inactive)
9,Cc1ccc(OCC(=O)Nc2ccc(C(=O)O)cc2NC(=O)COc2ccc(C)c(C)c2)cc1C,0.7% (inactive)
10,CCOC(=O)[C@@H]1[C@H]2COc3cc(OC)ccc3[C@@H]2N2C(=O)N(c3cccc(C)c3)C(=O)[C@@]12C,4.4% (inactive)
11,COc1ccc(NC(=O)c2oc3ccc(S(=O)(=O)N4CCOCC4)cc3c2C)cc1,13.1% (inactive)
12,COc1ccccc1C(=O)COC(=O)CNS(=O)(=O)c1ccc(NC(C)=O)cc1,5.5% (inactive)
13,CC1(C)SC2C(NC(=O)COc3ccccc3)C(=O)N2C1C(=O)O (stereo not drawn),-22.6% (inactive) and -10.8% (inactive)
14,Cc1ccccc1-c1nnc(SCC(=O)NCc2ccc3c(c2)OCO3)n1C,38.3% (active)
15,CCCN(CCC)S(=O)(=O)c1ccc(C(=O)NNC(=O)c2cc(OC)c(OC)c(OC)c2)cc1,-2.3% (inactive)
16,CCOC(=O)N1CCN(C(=O)CNC(=O)Cc2ccc(Cl)cc2)CC1,24.6% (active)
17,Cc1cc(C)nc(NC(=O)/C=C/c2ccc(Cl)cc2)n1,6.6% (inactive)
18,CCOC(=O)CCC(NC(=O)c1ccc(CNc2nc3cc(C(F)(F)F)ccc3nc2C(=O)OCC)cc1)C(=O)OCC (stereo not drawn),-1.5% (inactive)
19,CCCCC(=O)N(C)c1c(CC)nc2c(OCc3ccc(S(C)(=O)=O)cc3)cccn12,1.6% (inactive)
20,Cc1cc(Nc2ccc(C)c(C)c2)n2ncnc2n1,4.8% (inactive)

row,SMILES,inhibition
1,CCCCN(C)CCNC(=O)C1CCCN(S(=O)(=O)c2cccc3nsnc23)C1 (stereo not drawn),-1.2% (inactive)
2,O=C(OCC(=O)N1CCN(c2ccccc2)CC1)c1ccc([N+](=O)[O-])s1,-3.7% (inactive)
3,Cc1cccc(N2CCN(C(c3ccc(N(C)C)cc3)c3nnnn3C(C)(C)C)CC2)c1C (stereo not drawn),-6.2% (inactive)
4,CCN(CCCCOC(=O)c1ccc(OC)c(OC)c1)C(C)Cc1ccc(OC)cc1 (stereo not drawn),-0.7% (inactive)
5,Cc1ccc(-c2noc(-c3ccccc3C(=O)NCC3CCCO3)n2)cc1 (stereo not drawn),28% (active)
6,CC[C@]12c3[nH]c4ccc(Cl)cc4c3CCN1C(=O)[C@@H](CC(=O)NCCCOC)C[C@@H]2C(=O)N1CCN(C(=O)c2ccco2)CC1,0.7% (inactive)
7,Cc1ccc(Cl)cc1N1CCN(C(=O)c2cccc3c(=O)c(C)c(-c4ccccc4)oc23)CC1,31% (active)
8,COC(=O)c1c(CCl)noc1C(=O)NC(C)C,28.8% (active)
9,Cn1c(=O)cc(OCCCC(=O)N2CCN(c3ccccn3)CC2)c2ccccc21,-0.5% (inactive)
10,Cc1nn2cc(-c3ccc(Cl)cc3)cnc2c1Br,4% (inactive)
11,CCOC(=O)C1(C)CCCN(C(=O)c2ccc(N(C)C)cc2)C1 (stereo not drawn),-8.3% (inactive)
12,O=C1c2ccccc2C(=O)C1c1ccccc1,-13.9% (inactive)
13,O=C(O)c1ccccc1OCc1ccccc1Cl,5.3% (inactive)
14,Cc1ccc(S(=O)(=O)N(CC(=O)NCCSC2CCCCC2)c2ccccc2F)cc1,-1.5% (inactive)
15,CCN(CC(=O)N1CCCC1)S(=O)(=O)c1ccc(F)cc1,9.2% (inactive)
16,CN(C)CCCNC(=O)c1cc(C(=O)Cc2ccc(Cl)cc2)c[nH]1,3.7% (inactive)
17,COc1cccc(C2=CC(=O)C[C@H](c3ccc(OC)c(OC)c3)C2)c1,-4.1% (inactive)
18,O=C(NCC1CCCO1)c1ccccc1-c1nc(-c2ccccc2Cl)no1 (stereo not drawn),8% (inactive)
19,O=C(c1ccc(F)cc1)n1c(=S)nc2ccccn21,-0.8% (inactive)
20,CCOC(=O)N1CCN(CC(=O)n2c(C)c(C)c3ccccc32)CC1,4.2% (inactive)

row,SMILES,inhibition
1,COc1cc2c(=O)n(C)c3ccccc3c2cc1OC,0% (inactive)
2,Cn1c(CCC(=O)Nc2ccccc2F)nnc1SCC(=O)Nc1ccccc1Cl,-3.9% (inactive)
3,Cc1sc(NC(=O)C2C3CCC(O3)C2C(=O)O)c(C(=O)OC(C)C)c1-c1ccc(Cl)cc1 (stereo not drawn),21% (active)
4,O=[N+]([O-])c1ccc(CN2CC(N3CCC(c4ccccc4)CC3)CS2(=O)=O)cc1 (stereo not drawn),11.5% (inactive)
5,COc1ccc(OCC(=O)NCCc2ccc(S(N)(=O)=O)cc2)cc1,-12.6% (inactive)
6,Cc1nc(N2CCCC2C(=O)O)c2oc3ccccc3c2n1 (stereo not drawn),29.6% (active)
7,CCCc1cc(=O)oc2c(C)c(OCC(=O)NCc3ccccn3)ccc12,-1% (inactive)
8,Cn1cccc1Cc1nnc(SCC(=O)NCc2ccc3c(c2)OCO3)n1CCc1ccccc1,-7.4% (inactive)
9,O=C1CCC/C=C/C[C@@H](CC(=O)N(CCO)Cc2ccccc2)C(=O)NC[C@H](c2ccccc2)O1,4.9% (inactive)
10,N#Cc1cccc(CSc2ncnc(N)n2)c1,12.4% (inactive)
11,Cc1c(CCO)c(=O)n(-c2ccccc2)n1S(=O)(=O)c1ccc(F)cc1,-66% (inactive)
12,O=C(O)C1CCN(c2ccc([N+](=O)[O-])cc2[N+](=O)[O-])CC1,27.4% (active)
13,Cc1ccc(S(=O)(=O)NNC(=O)Nc2cccc3ccccc23)cc1,1.8% (inactive)
14,COc1ccc(OC)c(S(=O)(=O)Nc2ccccc2F)c1,-3.6% (inactive)
15,CCN(CC(=O)Nc1c(F)cccc1F)C(=O)c1ccc(-c2ccc(C(C)=O)cc2)o1,45.1% (active)
16,COC(C[C@@H](O)[C@H](C)[C@H](O)COCc1ccccc1)OC,18.6% (active)
17,CCC(=O)c1ccc(OC(=O)/C=C/c2cc(OC)c(OC)c(OC)c2)cc1,2.2% (inactive)
18,O=C(Nc1c2c(nn1-c1ccc(F)cc1)CS(=O)C2)C12CC3CC(CC(C3)C1)C2 (stereo not drawn),5.1% (inactive)
